A selection: hits, their analogues and other compounds. The true share with any hit is near 19%.
IL-1B inflam inh – qHTS for Inhibitors of Inflammasome Signaling: IL-1-beta AlphaLISA Primary Screen; THP-1 LPS/ATP IL-1B secretion, AlphaLISA, 16 h; stronger effect = lower value; activity change, % at 57.5 µM; 4.7% of 360,000 active; AID 743279, 2014; in the data active = activity change below about -50%; inconclusive = mostly about -30% to -49%
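Secreted IL-1B measured by AlphaLISA bead assay after 16 h compound exposure of THP-1 cells; compounds (final up to 57.5 uM) added 1 h before LPS (250 ng/mL) and ATP (1.25 mM) stimulation; lower signal means less secretion.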
TDP1 cell noCPT – qHTS for Inhibitors of human tyrosyl-DNA phosphodiesterase 1 (TDP1): qHTS in cells in absence of CPT | DT40 Tdp1-/- hTDP1 cells, no CPT, ATP luminescence, 48 h | Potency, µM (highest dose often 46.2 µM), actives largely listed as inhibitors | 15% of 420,000 active; note: nearly all actives have a fitted effect of over 55% in size
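Cells were dispensed at 400 per well, compounds added by pin tool, plates incubated ≥48 hr at 37 °C, then CellTiter-Glo added for 30 min at room temperature before luminescence reading. Line: DT40 Tdp1-/- complemented with hTDP1; camptothecin omitted.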
HT1080 IDH1KD tx – qHTS for induction of synthetic lethality in tumor cells producing 2HG: qHTS for the HT-1080-IDH1KD cell line; HT-1080 IDH1 knockdown viability, ATP luminescence, 48 h; Potency, µM (doses to about 46.1 µM), most hits filed as cytotoxic; 2% of 360,000 active
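In this qHTS, HT-1080 cells depleted of IDH1 are exposed for 48 h at 37 °C to compound titrations. Toxicity is scored from CellTiter-Glo luminescence, with DMSO as full viability and medium alone as none.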
HT1080-NT tox – qHTS for induction of synthetic lethality in tumor cells producing 2HG: qHTS for the HT-1080-NT fibrosarcoma cell line; HT-1080-NT fibrosarcoma viability, CellTiter-Glo ATP luminescence, 48 h; Potency, µM (top dose mostly 46.1 µM), most hits filed as cytotoxic; 1.6% of 360,000 active; AID 686970, 2013;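 note: NT is the 2HG producing partner of a matched IDH1 knockdown line; nearly all actives have a fitted effect of over 55% in size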
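HT-1080-NT fibrosarcoma cells (2HG-overproducing), 750 cells/well in RPMI with 5% FBS, dosed after 2 h and incubated 48 h at 37C. CellTiter-Glo luminescence normalized to DMSO and no-cell wells; concentration-response curves fitted and classed.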
DT40 TDP1 CPT – qHTS for Inhibitors of human tyrosyl-DNA phosphodiesterase 1 (TDP1): qHTS in cells in presence of CPT. Potency, µM (top dose mostly 46.2 µM), actives largely listed as inhibitors. chicken DT40 Tdp1-/-;hTDP1 cells + 20 nM CPT, ATP luminescence, 48 h. AID 686979, 2013. 12% of 420,000 active; note: nearly all actives have a fitted effect of over 55% in size
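Chicken DT40 Tdp1-/- cells stably complemented with human TDP1 were seeded at 400 cells/well in medium containing 20 nM camptothecin, exposed to pin-transferred compounds, and grown at 37 °C for at least 48 hr. Viability was read as ATP luminescence.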
Numbers stand for hits; – = inactive; ? = inconclusive; · = no result shown; [ ] = another dose, or the depositor's remark. Unless noted, calls come from the whole dose curve; as a rule, active = well fitted curve in the direction sought with a large enough effect; inconclusive = small, poorly fitted or top-dose-only effect, or another doubt; inactive = no such curve, though single readings can be large; an effect the other way counts as inactive or inconclusive.

SMILES | IL-1B inflam inh | TDP1 cell noCPT | HT1080 IDH1KD tx | HT1080-NT tox | DT40 TDP1 CPT
COc1ccc(OC)c(NC(=O)Nc2c(O)ccc3ccccc23)c1 | – | ? | – | – | 15µM
CC(=O)c1ccc(NC(=O)C(C)Nc2ccc(Cl)cc2)cc1 (centres undefined) | – | – | – | – | ?
CC1CCN(C(=O)c2ccc(NC(=O)c3ccccc3)cc2)CC1 | – | – | – | – | –
CC(=O)N/C(=C\c1ccccc1)C(=O)OCC(=O)N(CC(C)C)c1c(N)n(Cc2ccccc2)c(=O)[nH]c1=O | – | – | – | – | –
CC(=O)c1ccc(-c2ccc(C(=O)NC3CCCCCC3)o2)cc1 | – | – | – | ? | –
COc1cc(/C=C(\C#N)C(=O)NCc2ccccc2)ccc1OCc1ccc(C(=O)O)cc1 | – | ? | – | – | ?
O=C(NCC(c1cccnc1)N1CCc2ccccc2C1)C(=O)Nc1ccc(Cl)cc1 (centres undefined) | · | 8.2µM | · | · | 12µM
O=C(Nc1ccc(Cl)cc1C(=O)Nc1ccccn1)c1ccco1 | -52.0 | ? | – | – | –
O=C(CN1C(=O)/C(=C2\SC(=S)N(C3CCS(=O)(=O)C3)C2=O)c2ccccc21)Nc1ccccc1 (centres undefined) | – | 13µM | – | – | ?
CC1=C(C#N)c2nc(N)c(C#N)c(C)c2/C1=C\c1ccc(OCC(=O)O)c(Cl)c1 | – | ? | – | – | –
COc1cccc2sc(N3CCN(C(=O)c4ccco4)CC3)nc12 | – | ? | – | – | –
COc1cccc(S(=O)(=O)Nc2ccc(C(O)(C(F)(F)F)C(F)(F)F)cc2)c1 | – | 16µM | ? | ? | 16µM
O=C1C2C3C=CC(CC3)C2C(=O)N1c1ccccc1[N+](=O)[O-] (centres undefined) | – | – | – | – | –
CC1CCN(c2ccc(-c3cccs3)nn2)CC1 | – | 10µM | – | ? | ?
CCOc1ccccc1C(=O)NC(C(=O)OCC(=O)NNC(=O)c1cccs1)C(C)C (centres undefined) | – | – | – | – | –
Cc1cc2occ(CC(=O)N(C)CC(=O)Nc3ccccc3Cl)c2cc1C | – | ? | – | – | –
COc1ccc(C)cc1S(=O)(=O)N1CCCC(C(=O)N2CCOCC2)C1 (centres undefined) | – | – | – | – | –
O=c1[nH]c2c(-c3nc(-c4ccc(Cl)cc4)cs3)c(O)cn2c2ccccc12 | · | 2.82µM | · | · | 3.98µM
CN(CC(=O)Nc1ccccc1Sc1ccccc1)Cc1nc2ccccc2c(=O)[nH]1 | – | 18µM | ? | – | ?
COCCCn1c(=O)c2ccccc2n(CC(=O)N2CCCc3ccccc32)c1=O | – | ? | – | – | 25.9µM
O=C(CN1CCN(S(=O)(=O)c2ccc(Cl)cc2)CC1)N1CCCC1 | – | – | – | – | –
Cn1cccc/c1=N\c1cccc[n+]1C | – | 1µM | 23µM | – | 1.5µM
Cc1ccc(S(=O)(=O)Nc2ccc(N3CCN(C)CC3)nc2)cc1 | -64.6 | – | – | – | –
CN(CCOc1ccccc1Cl)Cc1ccccc1 | – | – | – | – | ?
Cc1cc(CNC(=O)COc2cc(F)ccc2[N+](=O)[O-])c2ccccc2n1 | – | 12µM | – | – | 12µM
SMILES | IL-1B inflam inh | TDP1 cell noCPT | HT1080 IDH1KD tx | HT1080-NT tox | DT40 TDP1 CPT
CN(c1ccc(-c2csc(NC(=O)CCCc3nc4ccccc4c(=O)[nH]3)n2)cc1)S(C)(=O)=O | – | 8.2µM | – | – | 20.6µM
Cc1ccc(N(Cc2ccccc2)C(=O)c2cccc(S(=O)(=O)N3CCN(C)CC3)c2)cc1 | – | ? | – | – | ?
N#C/C(=C/c1ccncc1)c1nc2ccccc2s1 | – | – | – | – | –
Cn1nc(-c2ccccc2F)c2cc(C(=O)N3CCN(c4ccc(F)cc4)CC3)sc21 | · | 16µM | · | · | ?
O=C(NCc1ccccc1)C(c1ccccc1)n1c(=O)c(-c2cc3ccccc3[nH]2)nc2ccccc21 (centres undefined) | – | 20.6µM | ? | ? | ?
CCCNC(=O)C1(C)CCCN(C(=O)c2cccc(C(F)(F)F)c2)C1 (centres undefined) | – | – | – | ? | –
Cc1nc2sccn2c(=O)c1CCN1CCC(=C(c2ccccc2)c2ccc(F)cc2)CC1 | · | 11.9µM | · | · | 13.3µM
COc1cc(CNc2ccc3c(c2)CCC3)cc(OC)c1O | – | – | – | –[9.24 µM] | –
Cn1c(SCCN2CCCC2)nnc1C1CCN(S(=O)(=O)c2cccc(F)c2)CC1 | – | – | – | – | –
COC(=O)c1cc(S(=O)(=O)NCc2ccccc2)c[nH]1 | – | – | – | – | –
O=C(Cc1cccc(F)c1)N1CCOCC1 | – | – | – | – | ?
CC(=O)Nc1nc(C)c(-c2csc(Nc3cccc([N+](=O)[O-])c3)n2)s1 | -50.5 | 5.17µM | ? | ? | 8.2µM
Cc1ccc(NC(=O)C2CCN(S(=O)(=O)c3ccc4c(c3)NC(=O)C(C)S4)CC2)cc1Cl (centres undefined) | – | 1.2µM | ? | ? | 1.3µM
Cc1ccc(S(=O)(=O)NNC(=O)Nc2ccc(Cl)c(Cl)c2)cc1 | – | 16.4µM | – | – | ?
Cc1ccsc1C(=O)N1CCCC(C(=O)c2cc(F)ccc2F)C1 (centres undefined) | – | 23.1µM | – | ? | ?
NC(c1csc(Nc2cc(Oc3ccccc3)ncn2)n1)C1CCCCC1 (centres undefined) | – | ? | 4.61µM | ? | ?
COc1ncc(-c2ccc(N3C(c4ccsc4)=Cc4ccccc4C3CC(C)=O)cc2)cn1 (centres undefined) | – | ? | – | – | ?
O=C(Cn1cnc2ccccc21)OCC(=O)N1CCCCC1 | – | – | – | – | –
O=C(Nc1nc2c(s1)COc1ccccc1-2)c1cccs1 | – | 23µM | – | – | 12µM
O=c1c2ccccc2c(-c2ccccc2)nn1-c1ccc(Cl)c(Cl)c1 | – | ? | – | – | ?
N#Cc1sc2nc(C3CC3)cc(-c3ccc(Cl)cc3)c2c1N | – | ? | – | – | 16.4µM
O=C(O)COc1ccccc1/C=N/NC(=O)CSc1nc2ccccc2n1Cc1ccc(Cl)cc1 | – | – | – | – | –

High-throughput results deposited in PubChem by National Center for Advancing Translational Sciences (NCATS).
